This is an account of results in PubChem BioAssay (Tox21).

A number with no mark means an inactive call. Records with an inconclusive call do not appear. Activity calls are given as the source filed them. Unless noted, calls come from the whole dose curve; as a rule, active = well fitted curve in the direction sought with a large enough effect in the repeat runs; inconclusive = weak or mixed curves; inactive = no such curve, though single readings can be large; an effect the other way counts as inactive or inconclusive.

Test [1] is described as follows: qHTS assay to identify small molecule antagonists of the androgen receptor (AR) signaling pathway using the MDA cell line in the presence of 0.5 nM R1881 - cell viability counter screen (AID 1259242). Note: nearly all actives have a fitted effect of over 45% in size. In short, it runs like this: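 qHTS format. MDA-kb2 (MMTV-luc, AR/GR responsive) + cpd + 0.5 nM R1881 final, 16 hr 37C/0% CO2 → CellTiter-Fluor 30 min → fluorescence intensity.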

Test [2] has as its target Androgen receptor (Homo sapiens) (UniProt P10275). Put plainly: qHTS assay to identify small molecule antagonists of the androgen receptor (AR) signaling pathway using the MDA cell line in the presence of 0.5 nM R1881 (AID 1259243). Note: nearly all actives have a fitted effect of over 50% in size. The method in brief:
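Antagonist mode quantitative HTS in MDA-kb2 MMTV-luciferase cells, agonist R1881 at 0.5 nM final, 16 hr exposure at 37C and 0% CO2, luminescent detection.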

Test [3] addresses Estrogen receptor (Homo sapiens) (UniProt P03372). Put plainly: qHTS assay to identify small molecule antagonists of the estrogen receptor alpha (ER-alpha) signaling pathway using the BG1 cell line in the presence of 0.1 nM 17-beta-estradiol (AID 1259244). Note: nearly all actives have a fitted effect of over 50% in size. The method in brief:
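Reporter is a stably transfected luciferase under four estrogen responsive elements in VM7Luc4E2 cells expressing native full-length ER-alpha; inhibition of 0.1 nM (final) 17beta-estradiol-driven signal over 22 h is read by luminescence.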

The nature of test [4]: qHTS assay to identify small molecule HDAC inhibitors - cell viability counter screen (AID 1259365). Note: series mostly up to about 92 µM; nearly all actives have a fitted effect of over 50% in size. The method in brief: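 Cytotoxicity was gauged in wild-type HCT-116 cells after a brief 2hr treatment with DMSO-dissolved compounds at 37C and 5% CO2, using CellTiter-Glo luminescence developed for 30min at room temperature.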
In general terms: In qHTS, concentration-response curves come from the screen itself.

The nature of test [5]: qHTS assay to identify small molecule agonists of the sonic hedgehog signaling (Shh) pathway - cell viability counter screen (AID 1259366). Note: nearly all actives have a fitted effect of over 50% in size. In short, it runs like this:
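Stable Gli1-Luc NIH/3T3 clone, 2,000 cells/well. Compound exposure 24hr at 37C. Read-out: CellTiter-Fluor fluorescence.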

Test [6] can be described thus: qHTS assay to identify small molecule agonists of the sonic hedgehog signaling (Shh) pathway (AID 1259368; calls by dose curve;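 note: NIH/3T3-derived 3T3Gli1-Luc cells carrying a stable Gli1-driven firefly luciferase reporter; series mostly up to about 92 µM; nearly all actives have a fitted effect of over 15% in size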). In short, it runs like this:
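Quantitative high-throughput format using a Gli1-driven firefly luciferase reporter line derived from NIH/3T3 cells. After a 24 hr compound treatment at 37 C and 5% CO2, luminescence reported Gli1 response element activity.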

Test [7] has as its target Estrogen receptor beta (Homo sapiens) (UniProt Q92731). The experiment in a line: qHTS assay to identify small molecule agonists of the estrogen receptor beta (ER-beta) signaling pathway (AID 1259377; active = well fitted activation curve with a large enough effect in the signal ratio in the repeat runs, not every such curve was filed as active; the % refers to the signal ratio). In short, it runs like this: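 Measured by fluorescence intensity from a B/G FRET beta-lactamase substrate (2 h, room temperature) in ER-beta-UAS-bla HEK293T cells treated with DMSO-dissolved compounds for 16 hr at 37C and 5% CO2.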

A short description of test [8]: qHTS assay to identify small molecule agonists of the androgen receptor (AR) signaling pathway in the presence of an antagonist - cell viability counter screen (AID 1259379).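 Note: MDA-kb2 human breast cancer cells carrying an MMTV luciferase reporter; series mostly up to about 92 µM; nearly all actives have a fitted effect of over 25% in size.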 The method in brief:
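Nilutamide-containing (3.0uM final) MDA-kb2 cultures, 3,000 cells/well, were treated with compounds across 15 concentrations. After 16 hr at 37C with no CO2, cell viability was determined by CellTiter-Fluor fluorescence in the luciferase assay wells.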

The target of test [9] is Androgen receptor (Homo sapiens) (UniProt P10275). Put plainly: qHTS assay to identify small molecule agonists of the androgen receptor (AR) signaling pathway in the presence of an antagonist (AID 1259381; calls by dose curve; note: nearly all actives have a fitted effect of over 15% in size). The method in brief: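 Reporter-gene luminescence from MDA-kb2 cells exposed 16hr at 37C (0% CO2) to 15-point compound titrations with 3.0uM final nilutamide as AR antagonist.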

Test [10] can be described thus: qHTS assay to identify small molecule antagonists of the estrogen receptor beta (ER-beta) signaling pathway - cell viability counter screen (AID 1259382). Note: series mostly up to about 92 µM; nearly all actives have a fitted effect of over 55% in size. The method in brief: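 Viability is scored by CellTiter-Glo luminescence (30 min, room temperature) in ER-beta-UAS-bla HEK293T wells already read for reporter fluorescence. Compound exposure lasts 16 hr at 37C alongside 1nM 17-beta-estradiol in charcoal-stripped serum medium.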

In test [11] the target is Estrogen receptor (Homo sapiens) (UniProt P03372). Put plainly: qHTS assay to identify small molecule agonists of the estrogen receptor alpha (ER-alpha) signaling pathway in the presence of an antagonist (AID 1259383; calls by dose curve; note: top concentration of the series differs between compounds; nearly all actives have a fitted effect of over 15% in size). In short, it runs like this: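 Readout was ERE-driven luciferase luminescence in VM7Luc4E2 cells, which express full-length ER-alpha endogenously. Compounds were tested at 15 concentrations for 22hr alongside 10.0nM ICI-182,780 (final concentration).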

The nature of test [12]: qHTS assay to identify small molecule agonists or antagonists of the thyroid stimulating hormone receptor (TSHR) signaling pathway - wild type cell line counter screen (AID 1259384; calls by dose curve). In short, it runs like this:
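Wild-type HEK293 cells were plated 18 h at 37 C/5% CO2, pin-dosed with compound plus Ro20-1724 medium, held 30 min at room temperature, then given cAMP-d2 and anti-cAMP-cryptate; fluorescence was read after 1 h. Fifteen concentrations, triplicate.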

Test [13] addresses Thyrotropin receptor (Homo sapiens) (UniProt P16473). Put plainly: qHTS assay to identify small molecule antagonists of the thyroid stimulating hormone receptor (TSHR) signaling pathway (AID 1259385; calls by dose curve; note: nearly all actives have a fitted effect of over 20% in size). In short, it runs like this:
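TSHR-HEK293 cells were plated and held 18 h at 37C/5% CO2, then given compound plus Ro20-1724 and stimulated with TSH at 1.5 ng/mL final. After 30 min at room temperature, cAMP was detected with cAMP-d2/anti-cAMP-cryptate (1 h) by fluorescence.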

A short description of test [14]: qHTS assay to identify small molecule agonists of the estrogen receptor alpha (ER-alpha) signaling pathway in the presence of an antagonist - cell viability counter screen (AID 1259386).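 Note: series mostly up to about 92 µM; cells exposed to compounds for 22 h at 37 °C before the viability read; nearly all actives have a fitted effect of over 30% in size.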 The method in brief:
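In this counter screen, compound effects on VM7Luc4E2 viability were tested in the presence of the antagonist ICI-182,780 at 10.0nM final. Compounds were dosed at 15 concentrations, exposure lasted 22hr, and the CellTiter-Fluor signal was read.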

Test [15] is described as follows: qHTS assay to identify small molecule HDAC inhibitors (AID 1259364).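 Note: wild-type HCT-116 cells with endogenous class I/II HDAC activity; top concentration of the series differs between compounds; nearly all actives have a fitted effect of over 45% in size.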 The method in brief: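 Quantitative high-throughput format: overnight-seeded HCT-116 cells got compounds for 2 hr at 37C; HDAC-Glo I/II reagent added, 30 min RT, luminescence measured.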
A short description of test [16]: qHTS assay to identify small molecule antagonists of the sonic hedgehog signaling (Shh) pathway - cell viability counter screen (AID 1259367). Note: nearly all actives have a fitted effect of over 55% in size. The method in brief: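 Conditioned medium drove Shh signaling in 3T3 Gli1-Luc cells exposed to compounds at 37C and 5% CO2. Viability was determined from CellTiter-Fluor fluorescence, with reagent incubated 1 hr after 23 hr of treatment.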

A short description of test [17]: qHTS assay to identify small molecule agonists of the estrogen receptor beta (ER-beta) signaling pathway - cell viability counter screen (AID 1259380). Note: nearly all actives have a fitted effect of over 30% in size. Note: potency is the fitted concentration of half-maximal effect. In short, it runs like this:
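Steps: plate ER-beta-UAS-bla HEK293T cells, rest 6 hr; add compounds in DMSO; incubate 16 hr at 37C, 5% CO2; add FRET substrate 2 hr; add CellTiter-Glo, wait 30 min at room temperature; read luminescence.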

Test [18] can be described thus: qHTS assay to identify small molecule antagonists of the sonic hedgehog signaling (Shh) pathway (AID 1259369; calls by dose curve; note: nearly all actives have a fitted effect of over 45% in size). In short, it runs like this: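 Stable Gli1-Luc reporter NIH/3T3 clone; quantitative HTS in stimulated mode with conditioned medium. Luminescence measured after 24hr compound treatment at 37 C.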
In test [19] the target is Estrogen receptor beta (Homo sapiens) (UniProt Q92731). Put plainly: qHTS assay to identify small molecule antagonists of the estrogen receptor beta (ER-beta) signaling pathway (AID 1259378; active = well fitted inhibition curve with a large enough effect in the signal ratio in the repeat runs, not every such curve was filed as active; the % refers to the signal ratio). The method in brief: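 ER-beta-UAS-bla HEK293T (GripTite) cells in 2% charcoal-stripped FBS medium were preincubated 6 hr at 37C, dosed with compound, then stimulated with 1 nM E2 (final) for 16 hr; beta-lactamase reporter read by B/G FRET fluorescence after 2 hr substrate loading.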
Chain of Estrogen receptor beta (Homo sapiens) (Q92731 whole entry, looked up): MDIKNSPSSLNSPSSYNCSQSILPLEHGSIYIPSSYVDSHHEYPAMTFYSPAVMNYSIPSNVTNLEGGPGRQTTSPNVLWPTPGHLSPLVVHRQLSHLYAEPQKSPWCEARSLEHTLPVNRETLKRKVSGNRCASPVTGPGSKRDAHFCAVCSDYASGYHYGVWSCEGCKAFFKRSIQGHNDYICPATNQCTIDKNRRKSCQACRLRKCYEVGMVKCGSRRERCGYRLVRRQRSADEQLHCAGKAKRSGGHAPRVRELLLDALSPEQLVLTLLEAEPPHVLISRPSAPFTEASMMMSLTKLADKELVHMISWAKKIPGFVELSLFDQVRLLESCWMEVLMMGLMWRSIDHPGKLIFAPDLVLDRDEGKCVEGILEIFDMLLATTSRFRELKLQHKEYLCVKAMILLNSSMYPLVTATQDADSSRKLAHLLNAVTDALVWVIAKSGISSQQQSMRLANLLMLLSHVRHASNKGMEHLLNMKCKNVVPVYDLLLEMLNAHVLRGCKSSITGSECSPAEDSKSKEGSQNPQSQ

Chain of Androgen receptor (Homo sapiens) (P10275 whole entry, looked up): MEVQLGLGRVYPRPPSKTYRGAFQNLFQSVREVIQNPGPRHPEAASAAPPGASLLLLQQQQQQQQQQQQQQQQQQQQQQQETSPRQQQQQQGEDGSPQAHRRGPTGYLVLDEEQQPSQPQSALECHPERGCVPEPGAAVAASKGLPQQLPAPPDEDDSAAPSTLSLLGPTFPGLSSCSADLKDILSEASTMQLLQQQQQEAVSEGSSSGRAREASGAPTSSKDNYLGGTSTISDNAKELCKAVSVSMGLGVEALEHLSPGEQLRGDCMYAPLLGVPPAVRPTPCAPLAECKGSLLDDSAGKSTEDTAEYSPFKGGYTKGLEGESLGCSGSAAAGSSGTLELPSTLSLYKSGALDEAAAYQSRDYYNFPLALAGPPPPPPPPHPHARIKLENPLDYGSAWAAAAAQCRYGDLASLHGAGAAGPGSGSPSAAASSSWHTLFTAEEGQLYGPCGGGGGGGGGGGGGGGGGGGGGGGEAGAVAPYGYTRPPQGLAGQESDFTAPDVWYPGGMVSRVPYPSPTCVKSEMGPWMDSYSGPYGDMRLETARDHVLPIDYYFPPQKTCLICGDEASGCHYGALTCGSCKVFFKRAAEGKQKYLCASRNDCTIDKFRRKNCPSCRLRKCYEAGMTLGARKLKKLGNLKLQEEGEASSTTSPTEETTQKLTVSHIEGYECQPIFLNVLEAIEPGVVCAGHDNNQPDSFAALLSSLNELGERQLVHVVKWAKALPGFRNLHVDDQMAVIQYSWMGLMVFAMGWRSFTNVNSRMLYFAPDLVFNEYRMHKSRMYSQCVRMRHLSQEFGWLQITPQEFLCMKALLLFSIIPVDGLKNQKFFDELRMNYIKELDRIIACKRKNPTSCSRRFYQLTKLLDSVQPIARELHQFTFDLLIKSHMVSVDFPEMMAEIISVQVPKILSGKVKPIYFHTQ
Chain of Thyrotropin receptor (Homo sapiens) (P16473 whole entry, looked up): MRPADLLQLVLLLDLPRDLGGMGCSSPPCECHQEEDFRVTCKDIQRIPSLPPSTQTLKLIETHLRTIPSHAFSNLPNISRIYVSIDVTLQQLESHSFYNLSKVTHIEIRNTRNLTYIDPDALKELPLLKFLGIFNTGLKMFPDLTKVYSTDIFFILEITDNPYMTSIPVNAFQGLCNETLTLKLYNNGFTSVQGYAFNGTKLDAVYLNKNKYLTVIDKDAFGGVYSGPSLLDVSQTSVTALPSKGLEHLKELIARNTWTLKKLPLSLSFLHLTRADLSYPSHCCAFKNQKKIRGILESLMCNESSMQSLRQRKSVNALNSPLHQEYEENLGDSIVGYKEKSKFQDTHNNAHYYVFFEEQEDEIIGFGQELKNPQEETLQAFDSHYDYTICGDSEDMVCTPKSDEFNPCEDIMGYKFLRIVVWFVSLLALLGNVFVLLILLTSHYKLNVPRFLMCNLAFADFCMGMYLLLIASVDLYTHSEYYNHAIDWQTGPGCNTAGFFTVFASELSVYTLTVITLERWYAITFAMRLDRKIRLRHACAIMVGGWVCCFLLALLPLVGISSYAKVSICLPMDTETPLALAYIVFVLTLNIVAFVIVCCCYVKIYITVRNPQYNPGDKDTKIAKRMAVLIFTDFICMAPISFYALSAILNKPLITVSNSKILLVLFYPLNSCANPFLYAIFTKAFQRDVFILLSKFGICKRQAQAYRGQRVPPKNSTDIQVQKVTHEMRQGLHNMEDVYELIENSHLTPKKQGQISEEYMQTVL
Chain of Estrogen receptor (Homo sapiens) (P03372 whole entry, looked up): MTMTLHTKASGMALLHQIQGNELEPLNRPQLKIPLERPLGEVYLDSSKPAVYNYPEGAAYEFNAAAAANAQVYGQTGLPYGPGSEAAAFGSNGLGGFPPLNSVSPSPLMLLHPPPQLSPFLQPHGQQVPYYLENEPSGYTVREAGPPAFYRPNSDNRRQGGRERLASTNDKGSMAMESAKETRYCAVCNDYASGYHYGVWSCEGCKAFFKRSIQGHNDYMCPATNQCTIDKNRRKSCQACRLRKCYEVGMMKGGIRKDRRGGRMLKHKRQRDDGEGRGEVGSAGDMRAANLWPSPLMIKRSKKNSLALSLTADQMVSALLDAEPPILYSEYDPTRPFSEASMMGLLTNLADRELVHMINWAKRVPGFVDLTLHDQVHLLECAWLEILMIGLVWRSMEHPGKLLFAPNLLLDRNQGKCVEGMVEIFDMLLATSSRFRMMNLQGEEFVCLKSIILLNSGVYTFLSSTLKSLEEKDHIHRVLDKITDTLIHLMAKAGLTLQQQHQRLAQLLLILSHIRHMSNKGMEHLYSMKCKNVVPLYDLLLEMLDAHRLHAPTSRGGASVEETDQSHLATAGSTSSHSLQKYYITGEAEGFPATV

As to `O=C(Nc1ccccc1)c1ccccc1I`, the result in test [1], in test [4], in [6] and in [7] was inactive. Besides, the Potency entry in test [2], in test [3], in test [5], in test [8], in test [9] and in [10] was “inactive” each time. Further, the Potency result in test [11], in test [12], in test [13] and in [14] was “inactive” in each case.

With `CC(Oc1ccc(Oc2ncc(C(F)(F)F)cc2Cl)cc1)C(=O)O` (configuration not stated), the result in test [1], in [4] and in [6] was inactive. The Potency entry in [2], in test [3], in [15], in test [5], in test [16] and in [8] was “inactive” throughout. Besides, the Potency entry in test [9], in test [11], in test [12], in test [13] and in [14] was “inactive” in each case. Further, the Potency in [17] is 17.2 µM (active).

Turning to `CC(C(O)c1ccccc1)N(C)C/C=C/c1ccccc1` (configuration not stated), the outcome in [1], in [4], in test [6] and in test [7] was inactive. Moreover, the Potency entry in test [2], in test [3], in test [5], in [16], in test [18] and in test [19] was “inactive” in each case. Moreover, the Potency entry in [8], in test [9], in [10], in test [11], in test [12] and in [14] was “inactive” in each case.

Turning to `Fc1cc(Br)ccc1CBr`, the result in test [1], in test [4], in test [6] and in test [7] was inactive. The Potency result in test [2], in test [3], in test [5], in [16], in test [18] and in test [19] was “inactive” throughout. The Potency entry in test [8], in test [17], in [9], in test [10], in [11] and in [12] was “inactive” in each case. Further, the Potency result in test [13] and in test [14] was “inactive” each time.

Take `c1ccc(N2CCNCC2)cc1`: the outcome in test [1], in test [4], in test [6] and in [7] was inactive. Also, the Potency entry in test [2], in test [15], in [5], in test [16], in test [18] and in test [19] was “inactive” throughout. The Potency result in [8], in test [17], in test [9], in [10], in test [12] and in test [13] was “inactive” throughout. Besides, the Potency result in [14] was “inactive”.

As to `Nc1ccccc1Cl`, the outcome in test [1], in [4], in test [6] and in [7] was inactive. For the same compound, the Potency entry in test [2], in test [3], in [15], in test [5], in [16] and in test [18] was “inactive” throughout. In addition, the Potency entry in [19], in [8], in test [17], in test [9], in test [10] and in test [11] was “inactive” each time. Moreover, the Potency result in test [12], in test [13] and in test [14] was “inactive” each time.

As to `C#CCN1C(=O)COc2cc(F)c(N3C(=O)C4=C(CCCC4)C3=O)cc21`, the result in test [1], in test [4], in [6] and in test [7] was inactive. Moreover, the Potency entry in test [2], in test [3], in test [5], in [16], in [8] and in test [17] was “inactive” each time. Also, the Potency result in [9], in test [10], in [11], in test [12], in test [13] and in test [14] was “inactive” throughout.

For the compound `CCCCCCI`, the result in test [1], in [4], in test [6] and in test [7] was inactive. The Potency result in test [2], in [3], in test [15], in test [5], in test [16] and in test [18] was “inactive” each time. Besides, the Potency entry in test [19], in test [8], in test [17], in test [9], in [10] and in test [11] was “inactive” each time. Further, the Potency result in test [14] is “inactive”.
